Screening data (PubChem)
TSHR antag: blocks TSH signaling through the human TSH receptor; TSHR-expressing cells, TSH-stimulated cAMP HTRF, 2 h; active compounds read low; activity change, negative = inhibition, % at 11.5 µM; 0.2% of 330,000 active; AID 504810;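 active = activity change below a set negative limit, meaning inhibition stronger than a set level, cut at about -70% in these data; inconclusive = activity change between two set negative limits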
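TSHR-expressing cells, 200/well, pre-treated with compound, then stimulated with EC80 TSH (4nM final) for 2 hours at 37 deg C. cAMP measured by competitive HTRF: anti-cAMP cryptate antibody in lysis buffer plus cAMP-d2, read after 30 minutes at room temperature.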
B2AR arrestin: recruits beta-arrestin to the human beta2-adrenergic receptor; P07550; beta-arrestin recruitment to beta2AR, cell-based reporter; Potency, µM (series often up to 46.1 µM), actives largely listed as activators; 0.02% of 330,000 active; also: nearly all actives have a fitted effect of over 65% in size
Target sequence (P07550 whole entry, looked up): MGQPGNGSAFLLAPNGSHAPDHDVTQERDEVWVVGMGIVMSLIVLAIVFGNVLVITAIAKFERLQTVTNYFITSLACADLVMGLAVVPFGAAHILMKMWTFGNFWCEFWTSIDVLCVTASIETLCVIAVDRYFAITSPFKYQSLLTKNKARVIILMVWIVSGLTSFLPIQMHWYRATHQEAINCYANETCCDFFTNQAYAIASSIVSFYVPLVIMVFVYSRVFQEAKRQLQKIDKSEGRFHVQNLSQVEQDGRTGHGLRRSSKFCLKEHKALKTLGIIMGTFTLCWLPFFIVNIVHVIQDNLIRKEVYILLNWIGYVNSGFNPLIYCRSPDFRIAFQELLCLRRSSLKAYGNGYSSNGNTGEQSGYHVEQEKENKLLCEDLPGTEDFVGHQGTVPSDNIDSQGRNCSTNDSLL
RORgamma inh: ROR gamma (mouse) transcription inhibition. Drosophila S2 Gal4-RORgamma UAS-luciferase reporter, 20 h. Potency, µM (top dose mostly 53.6 µM), actives largely listed as inhibitors. 5.4% of 310,000 active. AID 2551; also: nearly all actives have a fitted effect of over 60% in size
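Schneider cells (Drosophila), stable Gal4 DBD–ROR gamma + UAS-luc; 1 hr cmpd preincubation; Cu2+ induction 700 uM final; 20 hr ambient; luminescence.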
ELG1 DNA repair: blocks ELG1-dependent DNA repair in HEK293T cells; HEK293T ELG1-luciferase reporter, luminescence, 16 h; DNA damage induced by 5-fluorouridine; Potency, µM (titrated, usually from 46.1 µM), most hits filed as inhibitors; 2.3% of 330,000 active; AID 504467; also: nearly all actives have a fitted effect of over 55% in size
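Cells (2,000 per well) received 5-fluorouridine plus test compound or DMSO and were incubated 16 hr at 37 °C, 5% CO2. Luciferase activity was read by luminescence 30 min after ONE-Glo addition; signal suppression marked inhibition of damage-induced ELG1 function.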
Gal4-VP16 FLuc: inhibits Gal4-VP16 luciferase reporter, ROR gamma counter-screen. Drosophila S2 Gal4-VP16 UAS-luciferase, luminescence, 20 h. Potency, µM (titrated, usually from 53.6 µM), hits mostly inhibitors. 3.5% of 310,000 active;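 also: Gal4-VP16 expression switched on by copper sulfate through the metallothionein promoter; nearly all actives have a fitted effect of over 50% in size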
Hits are given with their value; . = inactive; ? = inconclusive; / = no result shown; [ ] = another dose, or the depositor's remark. Sampled rows, rich in hits. Any-hit rate of the full collection: about 7.5%. Unless noted, calls follow the shape of the dose curve; as a rule, active = well fitted curve in the direction sought with a large enough effect; inconclusive = small, poorly fitted or top-dose-only effect, or another doubt; inactive = no such curve, though single readings can be large; an effect the other way counts as inactive or inconclusive.

SMILES	TSHR antag	B2AR arrestin	RORgamma inh	ELG1 DNA repair	Gal4-VP16 FLuc
COC(=O)N1C(C)=Cc2ccccc2C1CC(C)=O (centres undefined)	/	/	.	/	.
NC(=S)N/N=C/c1ccc(-c2ccc(Cl)c(Cl)c2)o1	.	?	2.51µM	?	2µM
CCOc1cc(NC(=S)NCC2CCCO2)c(OCC)cc1NC(=O)C1CC1 (centres undefined)	.	.	11.2µM	.	.
COc1ccc(-c2nnc(-c3cc(OC)c(OC)c(OC)c3)o2)cc1OC	.	.	.	23µM	.
CCOC(=O)c1ncc2[nH]c3cccc(OC(C)C)c3c2c1C	/	/	18µM	/	?
CC(C)(C)[C@@H]1CCC(=O)N(CC[C@H](Sc2ccc(Br)cc2)c2ccccc2)CC1	.	.	/	.	/
CCc1ccc(C2=NN(C(=O)OC)C(O)(C(F)(F)F)C2)cc1 (centres undefined)	.	.	11µM	?	?
O=C(CSc1nc(-c2ccccc2)c(-c2ccccc2)[nH]1)NCc1ccco1	.	.	10µM	.	?
COc1cccc(C(=O)Nc2ccccc2)c1	.	.	.	?	.
O=[N+]([O-])c1ccc(COc2ncnc3ccccc23)cc1	.	.	.	.	.
O=C(N/N=C/c1cccnc1)c1cccc(S(=O)(=O)Nc2cccc(Cl)c2)c1	.	.	.	.	.
Cc1ccc(-c2c[nH]c(=S)n2-c2ccccc2)cc1	.	.	1.26µM	.	5.01µM
C=CCOc1cccc(C(=O)Nc2ncn[nH]2)c1	.	.	22.4µM	.	?
O=C(NC(=S)Nc1ccc(CN2CCCCC2)cc1)c1cccc(OCc2ccccc2)c1	.	.	10µM	?	?
O=c1nc(N/N=C/c2ccccn2)cn[nH]1	.	.	?	?	.
COc1cccc(NC(=O)c2cc([N+](=O)[O-])ccc2NC(=O)CNCC2CCCO2)c1 (centres undefined)	.	.	.	9.2µM	.
CC(=O)c1cccc(NC(=O)c2ccc(N(Cc3ccc(C)cc3)S(C)(=O)=O)cc2)c1	.	.	.	?	.
CCN(CC)CC(=O)N1CCCC(N2CCN(c3cccc(C(F)(F)F)c3)CC2)C1 (centres undefined)	.	.	.	.	.
O=S(=O)(c1cccc(-c2csc(N/N=C/c3ccco3)n2)c1)N1CCOCC1	.	.	.	23.1µM	.
CCOc1ccc(C(NC(=O)CC)c2c(O)ccc3ccccc23)cc1 (centres undefined)	.	.	.	.	.
O=C(NCc1ccc(F)cc1)C(=O)Nc1nc(C23CC4CC(CC(C4)C2)C3)cs1	.	.	5.6µM	.	4µM
COc1cccc2nc(-c3cccs3)nc(NN3C(=O)C=C(C)C3=O)c12	/	/	6.3µM	/	5µM
Cn1c(/C(C#N)=C(\O)c2ccc([N+](=O)[O-])cc2)nc2ccccc21	.	.	.	.	.
Cc1cnc(CNc2ncncc2-c2ccccc2C#N)cn1	/	/	.	/	.
O=C(COc1ccc(Cl)cc1Cl)Nc1ccc(Cl)cn1	.	.	?	?	?
SMILES	TSHR antag	B2AR arrestin	RORgamma inh	ELG1 DNA repair	Gal4-VP16 FLuc
CN(CC1CCCO1)S(=O)(=O)c1ccc(C(=O)Nc2nccs2)cc1 (centres undefined)	.	.	.	.	.
CCC1CCCCN1C(=S)NC(=O)c1ccc([N+](=O)[O-])cc1 (centres undefined)	.	.	0.25µM	.	0.28µM
OCCN(CCO)c1ccc2ccccc2c1	.	.	.	.	.
CC(=O)c1ccc(N2CCN(C(=O)CCN3C(=S)NC(C)(C)CC3C)CC2)cc1 (centres undefined)	.	.	?	.	.
CCNc1ncc2nc(-c3ccc(Cl)cc3)c(=O)n(-c3ccccc3)c2n1	/	/	.	/	.
S=c1[nH]nc(-c2ccc(Cl)cc2Cl)n1-c1ccc2c(c1)OCCO2	.	.	3.55µM	.	.
COc1cc2c(cc1OC)-c1cc(OCc3ccccc3Cl)nc(=O)n1CC2	.	.	.	16.4µM	.
Nc1ncnc(NCc2ccccc2)c1[N+](=O)[O-]	.	.	.	10µM	.
Cc1ccc(OCc2ccc(C(=O)O)o2)cc1C	.	.	?	?	.
CC1CCC(C(C)C)[C@H](O)C1 (some centres undefined)	/	/	.	/	.
COc1ncc2ncc(=O)n(CCC#N)c2n1	/	/	.	/	.
O=C(CCCN1C(=O)c2cccc3cccc(c23)C1=O)N1CCN(c2ccccc2O)CC1	.	.	?	10µM	.
N#Cc1c(N)nc2c(c1-c1ccncc1)CCCCC2	.	.	.	.	.
COc1cccc(C(=O)NC(=S)Nc2ccccc2N2CCOCC2)c1	.	.	3.98µM	.	6.31µM
COc1ccccc1N1CCN(C(=O)c2cc(=O)c3c(C)cc(C)cc3o2)CC1	.	.	.	26µM	.
CCOC(=O)C(=O)Nc1nc(-c2ccccc2)c(-c2ccccc2)o1	.	.	20µM	.	.
Cc1ccccc1-n1c(SCC(=O)Nc2ccccc2)nc2nc3c(cc2c1=O)CCCC3	.	.	.	23.1µM	.
CCOC(=O)c1cc(-c2ccccc2)sc1NC(=O)C(C)Sc1nnnn1C (centres undefined)	.	.	.	18µM	.
COc1ccc(NC(=O)c2cccc(N3C(=O)C4C5C=CC(C6CC56)C4C3=O)c2)cc1 (centres undefined)	.	.	?	23µM	.
Cc1ccc(C2(c3ccccc3)NC(=O)N(CC(=O)N(C)C3CCS(=O)(=O)C3)C2=O)cc1C (centres undefined)	.	.	/	.	/
O=C(O)CSc1ncnc2c1oc1ccccc12	.	.	.	.	.
Cc1sc2nc(CSC(C)C(=O)Nc3cc(S(C)(=O)=O)ccc3Cl)[nH]c(=O)c2c1C (centres undefined)	.	.	/	.	/
CN1[C@H](Cc2ccccc2)C=C[C@]1(C)C(=O)NCC1CC1	/	/	.	/	.
COc1cc(C(=S)N2CCOCC2)ccc1OC(=O)/C=C/c1ccco1	.	.	?	.	17.8µM
CCOc1ccc(-n2c(-c3ccccc3)c[nH]c2=S)cc1	.	.	2µM	.	5.62µM
SMILES	TSHR antag	B2AR arrestin	RORgamma inh	ELG1 DNA repair	Gal4-VP16 FLuc
Cc1ccc(C(=O)NC(=S)NNC(=O)c2cccc([N+](=O)[O-])c2)cc1	.	.	4.5µM	.	7.1µM
O=C(OC1CCN(c2ncc(C(F)(F)F)cc2Cl)CC1)c1ccc(Cl)cc1	.	.	.	.	.
CCOC(=O)c1sc(NC(=O)CSc2nc(C)cc(-c3ccccc3)n2)c(C#N)c1C	.	.	.	.	.
CCc1ccc(NC(=S)Nc2cc(OC)c(NC(=O)C(C)C)cc2OC)cc1	.	.	8.91µM	.	17.8µM
Cc1csc(N2CCN(c3cc4c(cc3Cl)nc(-c3ccncc3)n4CCCN3CCCC3)CC2)n1	.	.	.	?	.
COc1ccc2sc(-c3ccc(S(C)(=O)=O)cc3)c(C#CCO)c2c1	-78	.	/	?	/
CSCCC(NC(=O)COc1ccccc1)C(=O)N(C)CC(=O)Nc1c(C)cccc1C (centres undefined)	.	.	/	.	/
CCC(C(=O)NCCCc1ccccc1)n1nc(C)c2c(C)n(-c3ccccc3)nc2c1=O (centres undefined)	.	.	.	?	.
O=C(NC1CCCCC1)C(c1cccnc1)N(C(=O)c1csnn1)c1ccc(F)cc1 (centres undefined)	.	.	.	.	.
COc1ccc(OC)c(NC(=S)N2CCN(c3ccccn3)CC2)c1	.	.	.	.	.
CCCCCN(C(=O)CCC(=O)OCC(=O)c1ccc(CCC)cc1)c1c(N)n(CCCC)c(=O)[nH]c1=O	.	.	/	.	/
